Assay results taken from PubChem BioAssay AID689 (Sanford-Burnham Center for Chemical Genomics, 2007).
In all, about 62,000 compounds went through this assay and about 80 (0.1%) were called active. The rule behind the calls is not given here. These entries were drawn from the full list. Potency and affinity values are given separately.

These compounds were tested against Ephrin type-A receptor 4 (Mus musculus) (UniProt Q03137) (assay: EphA4 ligand-binding antagonists – biochemical, colorimetric, mouse EphA4, primary screen (AID 689)). Conditions: EphA4-AP binding to KYL peptide, pNPP A405, at 10 µM, hits give high values.
Sequence of Ephrin type-A receptor 4 (Mus musculus) (Q03137 whole entry, looked up): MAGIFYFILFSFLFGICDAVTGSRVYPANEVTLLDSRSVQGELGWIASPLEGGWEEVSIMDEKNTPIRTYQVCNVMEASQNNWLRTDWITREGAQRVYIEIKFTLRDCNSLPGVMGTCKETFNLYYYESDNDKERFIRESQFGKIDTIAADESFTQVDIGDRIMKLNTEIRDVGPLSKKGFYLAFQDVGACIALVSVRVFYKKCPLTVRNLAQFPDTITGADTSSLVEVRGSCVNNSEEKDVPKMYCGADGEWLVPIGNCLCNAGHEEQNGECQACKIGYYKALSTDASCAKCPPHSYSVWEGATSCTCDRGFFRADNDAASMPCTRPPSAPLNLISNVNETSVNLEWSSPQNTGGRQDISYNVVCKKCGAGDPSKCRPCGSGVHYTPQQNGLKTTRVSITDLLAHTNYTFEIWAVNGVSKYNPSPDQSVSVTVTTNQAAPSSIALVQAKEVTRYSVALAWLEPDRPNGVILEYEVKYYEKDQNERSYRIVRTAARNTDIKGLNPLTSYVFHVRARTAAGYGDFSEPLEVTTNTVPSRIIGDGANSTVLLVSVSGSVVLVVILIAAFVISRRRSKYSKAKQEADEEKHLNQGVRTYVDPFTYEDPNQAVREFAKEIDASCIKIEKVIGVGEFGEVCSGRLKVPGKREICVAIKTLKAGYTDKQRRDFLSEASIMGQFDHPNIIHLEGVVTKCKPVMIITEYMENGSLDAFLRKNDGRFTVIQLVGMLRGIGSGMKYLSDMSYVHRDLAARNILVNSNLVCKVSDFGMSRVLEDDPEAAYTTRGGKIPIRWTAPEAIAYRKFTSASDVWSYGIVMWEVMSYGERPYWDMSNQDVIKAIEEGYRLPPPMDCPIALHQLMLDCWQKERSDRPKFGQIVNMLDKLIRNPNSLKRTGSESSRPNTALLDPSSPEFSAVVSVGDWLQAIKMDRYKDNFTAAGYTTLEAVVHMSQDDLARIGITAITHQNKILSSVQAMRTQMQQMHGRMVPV

inhibition, inactive:
Cc1cc(C)n2nc(SC3CCCCN(C(=O)c4ccc(F)cc4)C3=O)nc2n1 (configuration not stated) -9.7%
Cc1nn2cc(-c3ccccc3)nc2s1 -24.1%
c1ccc(-c2cn3nc4c(nc3n2)CCCC4)cc1 5.2%
Cc1cc(=O)[nH]c(SCCOc2ccccc2C)n1 -0.8% [this sample at 5 µg/mL]
CC1CC(C)CN(C(=O)CSc2nnc(-c3ccc(F)cc3)o2)C1 (configuration not stated) 8.1%
Cc1ccc(C(=O)N/C(=C\c2ccc([N+](=O)[O-])cc2)C(=O)NCCc2ccccc2)cc1 1.8%
Cc1ccc(NC(=O)/C(=C\c2ccc([N+](=O)[O-])cc2)NC(=O)c2ccccc2)cc1 -12.9%
COc1ccc(NC(=O)/C=C/c2ccccc2Cl)c([N+](=O)[O-])c1 -10.9% [this sample at 5 µg/mL]
CC1=N/C(=C\c2ccc([N+](=O)[O-])cc2)C(=O)N1c1ccc(Br)c(C)c1 40.9%
CC1=N/C(=C\c2ccc([N+](=O)[O-])cc2)C(=O)N1c1ccc(Cl)cc1 22.2%
O=C(COc1ccccc1)Nc1ccc(S(=O)(=O)N2CCOCC2)cc1 5.4%
C=C(C)Cn1c(COc2ccccc2)nnc1SCC(=O)O 1.1%
O=C(/C(=C/c1ccccc1[N+](=O)[O-])c1nc2ccccc2[nH]1)c1ccccc1 9% [this sample at 5 µg/mL]
CCOC(=O)c1cc(-c2ccc(C=C3C(=O)N(C)C(=O)N(C)C3=O)o2)ccc1Cl 11% [this sample at 5 µg/mL]
O=C1NC(=O)N(c2ccc(Cl)cc2)C(=O)/C1=C/c1ccc(-c2ccc(Cl)c(C(=O)O)c2)o1 -6.4% [this sample at 5 µg/mL]
CN1C(=O)C(=Cc2ccc(-c3ccc(Cl)c(C(=O)O)c3)o2)C(=O)N(C)C1=O 12.8% [this sample at 5 µg/mL]
Cc1ccc(N2C(=O)/C(=C\c3ccc(-c4ccc(Cl)c(C(=O)O)c4)o3)C(=O)NC2=S)cc1 -13.7% [this sample at 5 µg/mL]
COc1ccc(/C=C/C(=O)Nc2cccc([N+](=O)[O-])c2)cc1Br 1.9% [this sample at 5 µg/mL]
COC(=O)c1cccc(NC(=O)COC(=O)CSc2nc(C)cc(C)n2)c1 -9.9%
Cn1c(SCCOc2ccc(Cl)cc2)nnc1-c1ccncc1 13%
Cc1ccc(CNc2oc(C)nc2C#N)cc1 -0.9%
O=C(NCCOc1ccccc1F)c1cccc2ccccc12 -0.6% [this sample at 5 µg/mL]
COC(=O)c1ccc(Cn2cnc3c(cnn3-c3ccc(F)cc3)c2=O)o1 9.4%
Cc1ccc(/C=C/C2=Cc3c(sc(NC(=O)CSc4n[nH]c(N)n4)c3C#N)C(C)(C)C2)o1 44.8%
Cc1sc(NC(=O)CSc2nnc(C)c(=O)[nH]2)c(C#N)c1C -25.1%
Cc1ccc(OCc2nnc(SCC(=O)Nc3sc(C)c(C)c3C#N)n2C)cc1 -5.2%
CCOc1ccc(NC(=O)CSc2nc(C)c3c(c2C#N)CCCC3)cc1 -14.6%
COc1cc(C2N(c3ccc(Cl)c(Cl)c3)C(=O)C3CCCN32)cc(OC)c1OC (configuration not stated) -1.5%
O=C(NC1CCCCCCC1)C1CCCN(S(=O)(=O)c2cnc[nH]2)C1 (configuration not stated) -3.1%
COc1ccc(C)cc1NC(=O)C1CC(=O)N(Cc2ccco2)C1 (configuration not stated) -16.4%
O=C1CCCC2=C1C(c1ccco1)Nc1ccc(C(=O)c3ccccc3)cc1N2 (configuration not stated) -4.7%
O=C1CCCC2=C1C(c1cccs1)Nc1ccc3ncccc3c12 (configuration not stated) -5.1%
CC1(C)N=C(c2ccc(Cl)cc2Cl)C(=O)N1 -8.8%
CCOc1ccccc1NC(=S)N1CCC(NC(=O)NC23CC4CC(CC(C4)C2)C3)CC1 -4.6%
O=C(c1ccc2c(c1)OCO2)N1CCC(CN2C(=O)c3cccc4cccc(c34)C2=O)CC1 -13.5% [this sample at 5 µg/mL]
Cc1ccc2nc(NC3=NCN(Cc4ccccc4)CN3)nc(C)c2c1 1.1%
CN1C(=O)/C(=C2\SC(=S)N(CC3CCCO3)C2=O)c2ccccc21 (configuration not stated) -3.2%
O=C1/C(=C\c2ccc(-c3ccccc3Cl)o2)SC(=S)N1Cc1ccccc1 18.2% [this sample at 5 µg/mL]
Cc1ccccc1OCC(=O)Nc1ccc2c(c1)Cc1ccccc1-2 -9.2%
Cc1c(NC(=O)CC(=O)Nc2c(C)n(C)n(-c3ccccc3)c2=O)c(=O)n(-c2ccccc2)n1C 0.3%
Cc1c(NC(=S)N/N=C/c2ccc(O)cc2)c(=O)n(-c2ccccc2)n1C -1.6%
COc1ccccc1-c1nnc2n1N=C(c1ccc(O)c(O)c1)CS2 -9.2%
COc1cc(/C=c2\sc3nc4ccccc4n3c2=O)ccc1OCCOc1ccccc1 -2.3% [this sample at 5 µg/mL]
COc1cc(/C=c2\sc3nc4ccccc4n3c2=O)ccc1OS(=O)(=O)c1ccccc1 10.7% [this sample at 5 µg/mL]
COCCNC(=O)CN(C(=O)CCC(=O)Nc1nccs1)c1ccccc1OC -10.3%
CCN1C(=O)/C(=C/C=C2/SCCN2C)SC1=S -7.6%
CCN1C(=O)/C(=C\c2cccc(C)c2)SC1=S -1.5% [this sample at 5 µg/mL]
CN1/C(=C\C=Nc2ccccc2)C(C)(C)c2ccccc21 4%
CN1/C(=C\C=[N+](C)c2ccccc2)C(C)(C)c2ccccc21 -36.4%
COc1ccc(C(=O)NCCCn2ccnc2)cc1 3%
O=C(Nc1ccccc1)N1CCC(C(=O)N2CCN(S(=O)(=O)c3cccc(F)c3)CC2)CC1 -6.6%
COc1ccc(OC)c(NC(=O)CN(c2ccccc2)S(=O)(=O)c2ccccc2[N+](=O)[O-])c1 -12.2% [this sample at 5 µg/mL]
